# “And” between values parts separate entries of the source, which are not always exact repeats. Identical values can stand only once. In all, about 5,500 compounds went through this assay and about 2,000 (36%) were called active. Another 18% or so got no clear call; they are omitted. Some of the results follow. A number with no mark means an inactive call. Cut-off read from the data, not from the text of the source: active = normalized growth mostly below about 0.91 (no sharp cut-off); inconclusive = no clear call, values can overlap the other calls; inactive = mostly above about 0.92.
# Experiment: chemical genetic growth profiling, strain panel (AID 1159580);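 note: tested at 20 µM; growth read once vehicle control cultures reached saturation at 30 °C; 1 = growth at the plate median or of vehicle wells; lower values mean less growth of the strain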
# Details: S. cerevisiae deletion strains, growth OD
smiles,measurement,setting,value
CC(C)=CCc1c(O)cc2oc(C)cc(=O)c2c1O,normalized growth,"locus YAL013W, strain DEP1, hits give low values",0.96
same,normalized growth,"locus YAL021C, strain ccr4, hits give low values",1.01
same,normalized growth,"locus YAL026C, strain drs2, hits give low values",0.977
same,normalized growth,"locus YAL030W, strain snc1, hits give low values",0.986
same,normalized growth,"locus YBL061C, strain skt5, hits give low values",0.973
same,normalized growth,"locus YBR009C, strain hhf1, hits give low values",0.984
same,normalized growth,"locus YBR021W, strain FUR4, hits give low values",0.998
same,normalized growth,"locus YBR023C, strain chs3, hits give low values",0.953
same,normalized growth,"locus YBR171W, strain sec66, hits give low values",0.973
same,normalized growth,"locus YBR229C, strain ROT2, hits give low values",1.01
same,normalized growth,"locus YBR231C, strain swc5, hits give low values",0.98
same,normalized growth,"locus YBR279W, strain paf1, hits give low values",0.982
same,normalized growth,"locus YCL011C, strain gbp2, hits give low values",0.975
same,normalized growth,"locus YCL016C, strain dcc1, hits give low values",0.969
same,normalized growth,"locus YCL029C, strain bik1, hits give low values",0.986
same,normalized growth,"locus YCL061C, strain MRC1, hits give low values",0.973
same,normalized growth,"locus YCL069W, strain vba3, hits give low values",1.01
same,normalized growth,"locus YCR088W, strain abp1, hits give low values",0.957
same,normalized growth,"locus YDL005C, strain med2, hits give low values",0.981
same,normalized growth,"locus YDL035C, strain GPR1, hits give low values",0.912
same,normalized growth,"locus YDL040C, strain nat1, hits give low values",0.986
same,normalized growth,"locus YDL074C, strain BRE1, hits give low values",0.947
same,normalized growth,"locus YDL101C, strain DUN1, hits give low values",0.993
same,normalized growth,"locus YDL185W, strain tfp1, hits give low values",0.98
same,normalized growth,"locus YDL192W, strain arf1, hits give low values",0.93
same,normalized growth,"locus YDR001C, strain nth1, hits give low values",0.976
same,normalized growth,"locus YDR069C, strain doa4, hits give low values",1
same,normalized growth,"locus YDR101C, strain arx1, hits give low values",0.907 (active)
same,normalized growth,"locus YDR137W, strain rgp1, hits give low values",0.855
same,normalized growth,"locus YDR159W, strain sac3, hits give low values",0.983
same,normalized growth,"locus YDR162C, strain NBP2, hits give low values",0.903
same,normalized growth,"locus YDR195W, strain ref2",1.16 [resistant] (active)
same,normalized growth,"locus YDR297W, strain sur2, hits give low values",0.973
same,normalized growth,"locus YDR318W, strain mcm21, hits give low values",0.929
same,normalized growth,"locus YDR334W, strain swr1, hits give low values",0.985
same,normalized growth,"locus YDR335W, strain msn5, hits give low values",0.972
same,normalized growth,"locus YDR388W, hits give low values",0.977
same,normalized growth,"locus YDR392W, strain spt3, hits give low values",0.87
same,normalized growth,"locus YDR502C, strain sam2, hits give low values",0.963
same,normalized growth,"locus YEL003W, strain gim4, hits give low values",0.976
same,normalized growth,"locus YEL037C, strain rad23, hits give low values",0.993
same,normalized growth,"locus YEL061C, strain CIN8 (second series), hits give low values",0.979
same,normalized growth,"locus YEL061C, strain CIN8, hits give low values",1
same,normalized growth,"locus YER015W, strain faa2, hits give low values",0.983
same,normalized growth,"locus YER016W, strain bim1, hits give low values",0.965
same,normalized growth,"locus YER110C, hits give low values",0.989
same,normalized growth,"locus YER111C, strain swi4, hits give low values",1
same,normalized growth,"locus YER155C, strain BEM2 (second series), hits give low values",0.973
same,normalized growth,"locus YER155C, strain BEM2, hits give low values",0.992
same,normalized growth,"locus YER167W, strain BCK2, hits give low values",0.932
same,normalized growth,"locus YFR010W, strain ubp6, hits give low values",0.98
same,normalized growth,"locus YGL078C, strain dbp3, hits give low values",0.987
same,normalized growth,"locus YGL086W, strain mad1, hits give low values",0.915 (active)
same,normalized growth,"locus YGL167C, strain pmr1, hits give low values",0.996
same,normalized growth,"locus YGL173C, strain kem1, hits give low values",0.985
same,normalized growth,"locus YGL227W, strain vid30, hits give low values",0.968
same,normalized growth,"locus YGL240W, strain doc1, hits give low values",0.968
same,normalized growth,"locus YGL248W, strain PDE1, hits give low values",0.965
same,normalized growth,"locus YGL253W, strain hxk2, hits give low values",0.964
same,normalized growth,"locus YGR078C, strain PAC10, hits give low values",0.959
same,normalized growth,"locus YGR135W, strain pre9, hits give low values",1
same,normalized growth,"locus YGR252W, strain gcn5, hits give low values",0.878
same,normalized growth,"locus YHR013C, strain ard1, hits give low values",1.21 [resistant] (active)
same,normalized growth,"locus YHR027C, strain rpn1, hits give low values",0.999
same,normalized growth,"locus YHR030C, strain SLT2, hits give low values",1 and 0.999
same,normalized growth,"locus YHR079C, strain IRE1 (second series), hits give low values",1
same,normalized growth,"locus YHR079C, strain IRE1, hits give low values",0.971
same,normalized growth,"locus YHR094C, strain hxt1, hits give low values",0.999
same,normalized growth,"locus YHR129C, strain ARP1, hits give low values",0.987
same,normalized growth,"locus YHR142W, strain chs7, hits give low values",0.851 (active)
same,normalized growth,"locus YHR200W, strain rpn10, hits give low values",0.915 (active)
same,normalized growth,"locus YIL066C, strain RNR3, hits give low values",0.95
same,normalized growth,"locus YIL073C, strain SPO22, hits give low values",1.01
same,normalized growth,"locus YIL125W, strain kgd1, hits give low values",0.904 (active)
same,normalized growth,"locus YIR030C, strain dcg1, hits give low values",0.988
same,normalized growth,"locus YJL092W, strain hpr5, hits give low values",0.975
same,normalized growth,"locus YJL095W, strain BCK1 (second series), hits give low values",0.97
same,normalized growth,"locus YJL095W, strain BCK1, hits give low values",0.928 and 0.969
same,normalized growth,"locus YJL115W, strain asf1, hits give low values",0.984
same,normalized growth,"locus YJL129C, strain trk1, hits give low values",0.951
same,normalized growth,"locus YJL134W, strain LCB3, hits give low values",1
same,normalized growth,"locus YJL154C, strain vps35, hits give low values",0.983
same,normalized growth,"locus YJL164C, strain tpk1, hits give low values",0.929
same,normalized growth,"locus YJL166W, strain qcr8, hits give low values",0.972
same,normalized growth,"locus YJL168C, strain set2, hits give low values",0.999
same,normalized growth,"locus YJL187C, strain SWE1 (second series), hits give low values",0.966
same,normalized growth,"locus YJL187C, strain SWE1, hits give low values",0.98
